From the supplement of paper PMC6555819

Test system: LXRb homodimer (NR concentration 270 nM)
Assay: PBM binding z-score (relative to random genomic background probes); higher = stronger binding; sequences stand for … in GC…GCGATTGACAGCGTAGAATGAAGG
Method in brief: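 Binding buffer was PBS pH 7.4 with 2% milk, 0.02% Triton X-100, 1 mM DTT, 0.2 mg/mL BSA and 0.4 mg/ml salmon testes DNA. In it, ligand-free nuclear receptor dimers were incubated 1 h on custom Agilent 4×180K protein-binding microarrays carrying double-stranded probes. Antibodies against each partner (one per run) detected binding, and z-scores were calculated against random background probes after regression normalization of scanned fluorescence.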

Row | Sequence | PBM binding z-score
1 | CGTACAGGGTCAGCTAGGCCAGAGTAGGGACGGC | -0.514
2 | ACCGAAAGGTCGAGGTGAGTATAGAGAAAGGGAA | 0.235
3 | AATATTAGTTGACTTAGGGCAACCGATACGACGC | 0.26
4 | ACTAGCAGGCCAAGGGTCACTCCAGATTAGTCCG | -0.313
5 | ATCTCTAGGTAACAAAGTTCAGTGAATGCCGAAC | 0.958
6 | TCTAGCAGGCCAGAGGGTCACTTAAGAGGTACGG | -1.09
7 | TCTTGTAGATCATTAGAGGTTAAGAAAGTGCGCT | 0.3
8 | GCTAGTAGTTGAAAGGGCAACCGAATGATTCTCG | -0.496
9 | GCTCGGAGGACAAGGGCAGAGCTTTGTCCGTAGA | -1.47
10 | AGAATGAGGTTAAGATCATGGAAACAGAATACAT | -0.112
11 | AGTAGCAGGCCAAGTTTGGGTCACTCAAACAAAG | -0.802
12 | TCGAGTAGGTTACCAATGGGGCATTAAGCTTTCT | -1.11
13 | CCAACTAGGTCACGAAAGGTCAAAGTCGAATGAC | 2.78
14 | AGAATGAGGTTACCAAAGATCAGGGAAACGCTTG | -0.712
15 | ATCGAAAGGACGTGAGGTGAGTATACAGAAAGGC | -0.162
16 | TCTAGTTGGACACGGAGGTCACACACGACGGGTA | 0.421
17 | CTACCAAGGTGAACAAGGTCATTGATTACTATTC | -0.00581
18 | CGAACTAGGTCATTGACAGGACAGTGAGTAGTAA | -0.291
19 | TCTTGTAGATCAACAGGAGGTTATGAAAGATCGA | -0.0997
20 | ACTTACGGGTCATCGAGGTTATAGCACGCGTATA | 0.569

Row | Sequence | PBM binding z-score
21 | GCTATCAGTTGAAAGGGCAACCGAATGATTCTCG | -0.626
22 | CGAACGAGGGCATGAGTTGATAGCGAATGCCGAT | -0.724
23 | TAGCCTAGGTCATGCGGGCCAGAATAGTGTCGGC | -0.467
24 | GCTAGTTGGTCAGTAAAAGGTCACAAACCGGTCG | 0.763
25 | CCTAGTTGGTCAAGGGCACACACGCTATAGGTAC | -0.148
26 | ACAGACGGGTGAGTGAAGGTAACTCAGCTGGACG | -0.833
27 | CCTATTAGTTGACCATAAGGGCAACCTAAGCTCG | 0.685
28 | GGAACGAGGGCAAGTTGATACCAGAGTTTGATGG | 0.0862
29 | CCTTACAGGTCACTCCAGGTTATAGCATCGGAGT | 1.27
30 | TTACCAAGGTGAAGGTTGTTGATCCCTCTGTAGA | -0.706
31 | TCAGATAGGTAAACAGGTGAAAGTCCGTAAGTTA | -0.225
32 | AGAATGAGGTTGAGATCAGGGAAACAGAATACAT | -0.585
33 | TCTCGGAGGACACGAAGGTCACAGCTTTCCAGAG | -0.279
34 | TCTCGGAGGACACGAAGGTCAGATCTTTCCAGAG | -0.544
35 | AGAACGAGGGCACGCGGAGTTGATAGCAGAGTAG | -1.01
36 | CCTCAGAGGACAGAAGGTCAGAGCTGTCCGCTTT | -0.707
37 | TCTCGGAGGACACGAAGGTTAGAGCTTTCCAGAG | -1.26
38 | CGTTCAAGGTCAGAGAGGTCAGTGAATGCCGAGT | 0.61
39 | CTTGCTAGGTCATGGTCAGCTAATCTACAGTATG | -0.00744
40 | CCTTACGGGTCTCGAGGTTATAGCACGACGAGCG | -0.922
